# Rows were chosen to be rich in hits. Some 27% of all compounds tested hit in one or more screens of this group.
# CYP2C19 inhib – blockers of cytochrome P450 2C19 activity – biochemical, luminescence, ADME assay, primary screen; CYP2C19 Supersomes, luciferin-H EGE luminescence, 30 min; inhibition, % at 5 µM; 96,000 tested, 21% active;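 active = CYP2C19 inhibition above a set limit at 5 µM in the primary screen, cut at about 50% in these data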;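 also: plate controls were negative control wells for no effect and 2.5 mM tranylcypromine positive control for full effect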
# sEH inhibitor – soluble epoxide hydrolase inhibitors, primary screen, biochemical, human sEH | Bifunctional epoxide hydrolase 2 (Homo sapiens), P34913 | recombinant human sEH enzymatic activity assay | inhibition, % at 2 µM | 91,000 tested, 0.34% active | AID 707, 2007; in the data active = inhibition above about 80%
# CYP2C9 inhib – blockers of cytochrome P450 2C9 activity – biochemical, luminescence, ADME assay, primary screen; P11712; AID 777, 2007; 96,000 tested, 20% active; inhibition, % at 5 µM; CYP2C9 Supersomes, luciferin-H conversion;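 active = blocking of liver enzyme CYP2C9 beyond about 50% at 5 µM, limit read from the data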
# Target sequence (P11712 whole entry, looked up): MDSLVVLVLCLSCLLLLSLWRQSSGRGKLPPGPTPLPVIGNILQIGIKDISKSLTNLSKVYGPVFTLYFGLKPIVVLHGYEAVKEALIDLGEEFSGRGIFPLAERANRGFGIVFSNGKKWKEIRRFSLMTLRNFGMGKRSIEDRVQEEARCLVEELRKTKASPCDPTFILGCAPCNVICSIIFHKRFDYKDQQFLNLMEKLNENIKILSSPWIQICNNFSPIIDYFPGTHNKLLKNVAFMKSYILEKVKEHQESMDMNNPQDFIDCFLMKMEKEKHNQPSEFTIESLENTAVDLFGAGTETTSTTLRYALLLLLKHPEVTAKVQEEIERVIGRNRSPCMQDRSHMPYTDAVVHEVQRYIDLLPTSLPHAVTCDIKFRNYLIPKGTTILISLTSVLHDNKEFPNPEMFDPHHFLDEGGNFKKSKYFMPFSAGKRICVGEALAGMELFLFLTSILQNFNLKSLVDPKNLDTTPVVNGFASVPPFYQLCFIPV
# sEH act – soluble epoxide hydrolase activators, primary screen, biochemical, human sEH. Bifunctional epoxide hydrolase 2 (Homo sapiens), P34913. purified human sEH enzymatic activity, activator screen. activation, % at 2 µM. 91,000 tested, 0.04% active. AID 717, 2007; in the data active = activation above about 37%
# CYP2C9 activ – human CYP2C9 activators, primary screen, biochemical, luminescence; recombinant CYP2C9, luciferin-H conversion; hits give high values; factor 1 = untreated enzyme, 0 = blocked; activation factor at 5 µM; AID 1024, 2008; 96,000 tested, 1.4% active;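 active = activation factor of 2 or more for CYP2C9 at a 5 µM dose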;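 also: 0 = sulfaphenazole-blocked wells and 1 = vehicle-only wells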
# CYP2C19 act – human CYP2C19 activators, primary screen, biochemical, luminescence; activation factor at 5 µM; AID 1025, 2008; 96,000 tested, under 10 active; recombinant CYP2C19, luciferin-H EGE luminescence; hits give high values; 0 = fully inhibited enzyme, 1 = untreated enzyme;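 active = activation factor of at least 2 at 5 µM in the primary screen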;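 also: 0 = wells with 2.5 mM tranylcypromine and 1 = vehicle-only wells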
# Starred values were filed as active, the others as inactive; / = not tested or not shown.
SMILES,CYP2C19 inhib,sEH inhibitor,CYP2C9 inhib,sEH act,CYP2C9 activ,CYP2C19 act
Cc1[nH]nc2c1C(c1cccnc1)N(c1ccc(Br)cc1)C2=O (centres undefined),/,13.9,/,-15.7,/,/
CCOc1ccc(C2OC34CCCCC3C(C#N)(C#N)C2(C#N)C(=N)O4)cc1OC (centres undefined),8.4,5.0,-10.9,-8.3,1.1,0.9
COc1ccc(NC(=O)CSc2nc3c(c(=O)n2-c2ccccc2)SCC3)c(OC)c1,-9.3,/,-3.3,/,1,1.1
CCOC(=O)c1ccc(NC(=O)CC2C(=O)N(c3cccc(OC)c3)C(=O)N2CCOC)cc1 (centres undefined),26.5,14.5,35.9,-12.3,0.6,0.7
Cn1c(=O)c2c(nc(OCC3COC(C)(C)O3)n2Cc2ccccc2F)n(C)c1=O (centres undefined),8.9,7.7,25.9,-8.0,0.7,0.9
O=C(O)c1cccc(NS(=O)(=O)c2cccc3nsnc23)c1,8.4,0.3,39.1,0.4,0.6,0.9
Cn1c(=O)c2c(nc(NC3CCCCC3)n2CC(=O)C23CC4CC(CC(C4)C2)C3)n(C)c1=O,/,-5.1,/,8.1,/,/
Cc1ccc(-c2nc3ccccc3o2)cc1NC(=O)Cc1cccs1,18.4,12.6,20.6,-10.4,0.8,0.8
O=C(NC1CCCCCC1)C1CCCN1S(=O)(=O)c1cccc2cccnc12 (centres undefined),75.4*,-2.7,-5.2,1.4,1.1,0.2
CC(=O)c1c(C(C)=O)c(C)n(NC(=O)c2ccncc2)c1C,88.8*,-15.1,44.8,13.4,0.6,0.1
COc1cc(C2c3sc(=O)[nH]c3SC3C4CCC(C4)C23)ccc1O (centres undefined),50.8*,30.3,52.6*,-29.3,0.5,0.5
O=C(NCc1ccccc1)C1CC2CCCC(C1)C2=O (centres undefined),-4.1,6.0,-7.9,-3.6,1.1,1
O=C1c2cccnc2C(=O)N1c1ccccc1-c1ccccc1,55.7*,/,27.6,/,0.7,0.4
CCCCNC(=O)c1onc(CSc2ccc(Cl)cc2)c1C(=O)O,15.9,-6.0,86.5*,7.2,0.1,0.8
CC(C)NC(=O)CSc1nc2ccccc2c(=O)n1CCCOC(C)C,17.8,/,53.7*,/,0.5,0.8
CCOc1cc(C)c(Cl)cc1S(=O)(=O)NCc1ccco1,16.4,3.9,-103.3,1.0,2*,0.8
C=CCSc1nc(C)cc(/C=C\c2ccccc2)c1C#N,7.1,10.7,-116.7,-8.6,2.2*,0.9
CCC(CCC(=O)Nc1ccn(-c2ccccc2)n1)C(=O)O (centres undefined),-22.5,/,-21.4,/,1.2,1.2
C=CCN1C(=O)/C(=C2/C(=O)N(CC(=O)O)c3ccccc32)S/C1=N/c1nccs1,-10.2,1.8,13.0,1.4,0.9,1.1
C=CCNC(=S)NNC(=O)c1cccn(Cc2ccc(Cl)c(Cl)c2)c1=O,11.5,5.8,0.4,-4.9,1,0.9
Cc1cccc(NCN2C(=O)c3ccccc3C2=O)c1,1.6,5.3,11.8,-6.0,0.9,1
CCOc1cc(N2CCOCC2)c(OCC)cc1NC(=O)Cc1cccc2ccccc12,54.6*,13.4,41.5,-10.9,0.6,0.5
CC(C)(C)NC(=O)CSc1nc(-c2ccccc2)c(-c2ccccc2)[nH]1,11.1,3.5,12.2,-0.9,0.9,0.9
COc1ccc(-c2c(S(=O)(=O)c3ccccc3)cnn2-c2ccccc2)cc1,97.3*,10.3,50.8*,-9.7,0.5,0
CCN(CC)CCCN1C(=O)c2oc3ccccc3c(=O)c2C1c1cccs1 (centres undefined),-13.2,1.5,24.2,-2.0,0.8,1.1
SMILES,CYP2C19 inhib,sEH inhibitor,CYP2C9 inhib,sEH act,CYP2C9 activ,CYP2C19 act
O=C(c1ccccc1)N1CCN(C2CC3CCC2C3)CC1 (centres undefined),82.3*,/,20.7,/,0.8,0.2
CCCOc1ccc(N2C(=O)CC(N3CCCC(C(=O)N4CCCC4)C3)C2=O)cc1 (centres undefined),-2.7,-1.1,7.1,6.5,0.9,1
COC(=O)c1ccc(C)c(NS(=O)(=O)c2ccc(OC)cc2)c1,100.2*,14.8,69.5*,-14.5,0.3,0
CCC(c1nnnn1Cc1ccco1)N(CCc1ccccc1)Cc1cc2cc(C)ccc2[nH]c1=O (centres undefined),42.0,/,47.6,/,0.5,0.6
Cc1cc(C)c2c(n1)sc1c(=O)[nH]c(SCc3ccccc3)nc12,6.2,-3.0,64.4*,5.5,0.4,0.9
CCc1ccc(C2=NN(S(C)(=O)=O)C(c3cccs3)C2)cc1 (centres undefined),55.8*,-0.4,41.1,2.4,0.6,0.4
